The panel holds about 83,000 compounds, 20% with a hit somewhere; the sample as a whole holds those more often.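 Growth was measured after 48 h exposure to one concentration of compound in 96-well plates. Values under 10 count as active.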 Calls of active or inactive are those of the source.

In this experiment the test system is HCT-116 colon. Description: NCI-60 one-dose screen, 48 h (100 = growth as untreated, 0 = no growth, -100 = all killed). The conditions noted are these: 10 µM unless noted.
Turning to `CN(C)CCCNC(=O)c1cncnc1Nc1ccc2c(ccn2Cc2cccc(F)c2)c1`, the growth is 66% (inactive).
Consider `CCOC(=O)/C(=C(/C)NCC(C)C)c1cc(O)c(O)c2c(C)cc(=O)[nH]c12`, for which the growth was 10.1% (inactive).
The figure for `COc1ccc(Nc2ncc(C#N)c(NCCCNC(=O)C3CCC3)n2)cc1` is 50.1% (inactive); for `C=C1SC(=Nc2ccccc2Cl)N(C(=O)c2sc3ccccc3c2Cl)C1(C)C` it is 54% (inactive); for `CN1CC(c2ccc(Br)cc2)C(C(=O)c2ccc(Br)cc2)C12C(=O)Nc1ccccc12` (centres undefined) it is 39.7% (inactive).
The figure for `CC(C)Cc1nc(Nc2ccccc2)[nH]c(=O)c1C#N` is 54.7% (inactive); for `CC(C)(C)c1ccc(S(=O)(=O)Oc2ccc(-c3sc4cc(OS(=O)(=O)c5ccc(C(C)(C)C)cc5)ccc4c3C(=O)c3ccc(OCCN4CCCCC4)cc3)cc2)cc1` it is 91.6% (inactive).
For `Nc1ncccc1O`, the growth was 37.9% (inactive).
The figure for `COc1cc(C[C@H]2COc3cc(O)cc(O)c3C2=O)ccc1O` is 12.6% (inactive); for `CCN(CC)C(=O)CC1=C(C)/C(=C/c2[nH]c(-c3ccc[nH]3)cc2OC)N=C1C` it is 1.94% (active); for `COc1ccc(C2CC(c3ccccc3)=NN2C(=O)c2cc(OC)c(OC)c(OC)c2)cc1O` (centres undefined) it is 13.8% (inactive).
Turning to `C[C@@H]1CN(c2cnc(C(=O)Nc3cc(F)cc4cccnc34)cn2)C[C@H](C)N1`, the growth was 13.1% (inactive).
The figure for `O=C(Nc1cc(Cl)ccc1O)c1ccccc1Nc1ccnc(C(F)(F)F)c1` is 2.14% (active); for `O=c1ccc2ccc(OCCN3CCCCC3)cc2o1` it is 89% (inactive).

The values above are taken from PubChem BioAssay (NCI).
